We go through 20 compounds from PubChem BioAssay (NCATS).

Results filed as inconclusive are left out. Active and inactive are the calls of the source. Calls follow the shape of the dose curve; as a rule, active = well fitted activation curve with a large enough effect; inconclusive = small, poorly fitted or top-dose-only effect; inactive = no such curve, though single readings can be large or run the other way.

This experiment in a line: qHTS for Activators of Parkin Expression: LOPAC Validation Assay (FLuc Reporter) (AID 720573). The following applies: Cell line, PRKN promoter firefly luciferase reporter, vehicle wells = 0, positive control = 100%; series mostly up to 46.1 µM. The gist of the method:
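Neuronal cell line stably expressing FLuc/NLuc coincidence reporter under the Parkin promoter, 1,500 cells/well, dosed 24 h after seeding in 7-point series for 24 h at 37 C. FLuc luminescence read; normalized to DMSO and positive control (100%).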
For the compound `CC(C)C[C@H]1C(=O)N2CCC[C@H]2[C@]2(O)O[C@](NC(=O)[C@@H]3C=C4c5cccc6[nH]c(Br)c(c56)C[C@H]4N(C)C3)(C(C)C)C(=O)N12`, the call was inactive.

`COC(=O)[C@H]1[C@H]2C[C@H]3c4[nH]c5ccccc5c4CCN3C[C@H]2CC[C@@H]1O`: the result was inactive.

Consider `CCC(NC(C)C)C(O)c1ccc(O)c(O)c1` (stereo not given), for which the call was inactive.

For `COc1cc(NS(C)(=O)=O)ccc1Nc1c2ccccc2nc2ccccc12`, the result was inactive.

As to `CCCC1O[C@@H]2C[C@H]3[C@@H]4CCC5=CC(=O)C=C[C@]5(C)[C@H]4[C@@H](O)C[C@]3(C)[C@]2(C(=O)CO)O1` (stereo not given in full), the compound was called inactive.

`Nc1cc(Cl)c(NC2=NCCN2)c(Cl)c1`: the call was inactive.

Regarding `CC1(C)CCC(NC(=O)[C@@H](N)CCC(=O)O)CC1`, the call was inactive.

With `CNCCC=C1c2ccccc2CCc2ccccc21`, the result was inactive.

In the case of `C[C@@H]1C(=O)NC2=Nc3cccc(Cl)c3CN21`, the compound was classed as inactive.

For `CC(CCc1ccccc1)NCC(O)c1ccc(O)c(C(N)=O)c1` (stereo not given), the outcome was inactive.

Turning to `C[N+]1(CCCCC[N+]2(C)CCCC2)CCCC1`, the compound was classed as inactive.

In the case of `N[C@@H](Cc1cnc[nH]1)C(=O)O`, the call was inactive.

With `C1CCc2nnnn2CC1`, the call was inactive.

Regarding `N[C@H](CO)C(=O)O`, the call was inactive.

For the compound `O=C(O)c1cc2cc(Cc3cccnc3)ccc2o1`, the compound was called inactive.

Consider `CN1C2CCC1CC(OC(=O)c1c[nH]c3ccccc13)C2` (stereo not given), for which the compound was classed as inactive.

On to `CNCCC(Oc1ccccc1C)c1ccccc1` (stereo not given), for which the compound was classed as inactive.

On to `CC(=O)O[C@H]1C[C@@H]2CC[C@@H]3[C@H](CC[C@@]4(C)[C@H]3C[C@H]([N+]3(C)CCCCC3)[C@@H]4OC(C)=O)[C@@]2(C)C[C@@H]1[N+]1(C)CCCCC1`, for which the call was inactive.

In the case of `O=C1CCC(c2ccc(-n3ccnc3)cc2)=NN1`, the outcome was inactive.

In the case of `CC(C)COC(=O)OCN1C(=O)CN(CCN2CC(=O)N(COC(=O)OCC(C)C)C(=O)C2)CC1=O`, the result was inactive.
